Activity calls are given as the source filed them.
Experiments:
[1] = optical density shifts of acrAB sulA E. coli – strain DRC41, OD650, 48 h, E. coli filamentation inducer project, primary screen (AID 1152); settings: higher = more signal, called active from +8 up or from −8 down;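 also: E. coli MC1000 strain DRC41 lacking acrAB efflux pump and sulA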
[2] = probe aLefty1 binding on compound microarray – biochemical, small-molecule microarray, 635/667 nm fluorescence, primary screen (AID 1153); settings: higher = more signal;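 also: score merges spot fluorescence with signal-to-noise ratio from the scanned slide images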
[3] = plasmodial surface anion channel blockers, osmotic lysis – cell-based, P. falciparum Indochina, OD700, 1 h, primary screen (AID 1154); settings: P. falciparum Indochina infected RBC osmotic lysis, higher = more signal, called active from +8 up or from −8 down
[4] = plasmodial surface anion channel blockers, osmotic lysis – cell-based, P. falciparum Indochina, OD700, 2 h, primary screen (AID 1155);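 also: lysis reports solute entry through the parasite surface anion channel PSAC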; settings: P. falciparum Indochina infected erythrocytes, higher = more signal, called active from +8 up or from −8 down
[5] = changes in parasitized red cell lysis, either direction – P. falciparum Indochina, OD700, 3 h, PSAC antagonist project, primary screen (AID 1156); settings: P. falciparum-infected erythrocytes, osmotic lysis, higher = more signal, called active from +8 up or from −8 down
[6] = plasmodial surface anion channel blockers, osmotic lysis – cell-based, P. falciparum Indochina, OD700, 18 h, primary screen (AID 1157); settings: P. falciparum Indochina infected erythrocytes, osmotic lysis OD700, 18 h; higher = more signal, called active from +8 up or from −8 down
[7] = S6 kinase pathway phospho-S6 level changes – cell-based, A549, cytoblot, luminescence, serum-stimulated, primary screen (AID 1158); settings: 5 h, higher = more signal;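 also: serum-stimulated A549 lung adenocarcinoma cells; signal is phosphorylated S6 detected by cytoblot immunostaining with HRP secondary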
[8] = biological target: NADPH oxidase 2 (Homo sapiens) (UniProt P04839); test: compounds shifting NOX2 Amplex Red fluorescence – cell-based, HEK293-NOX2, PMA-stimulated, NOX inhibitor project, primary screen (AID 1159); settings: 45 min, higher = more signal, called active from +8 up or from −8 down; also: test concentration not given here
Chain of NADPH oxidase 2 (Homo sapiens) (P04839 whole entry, looked up): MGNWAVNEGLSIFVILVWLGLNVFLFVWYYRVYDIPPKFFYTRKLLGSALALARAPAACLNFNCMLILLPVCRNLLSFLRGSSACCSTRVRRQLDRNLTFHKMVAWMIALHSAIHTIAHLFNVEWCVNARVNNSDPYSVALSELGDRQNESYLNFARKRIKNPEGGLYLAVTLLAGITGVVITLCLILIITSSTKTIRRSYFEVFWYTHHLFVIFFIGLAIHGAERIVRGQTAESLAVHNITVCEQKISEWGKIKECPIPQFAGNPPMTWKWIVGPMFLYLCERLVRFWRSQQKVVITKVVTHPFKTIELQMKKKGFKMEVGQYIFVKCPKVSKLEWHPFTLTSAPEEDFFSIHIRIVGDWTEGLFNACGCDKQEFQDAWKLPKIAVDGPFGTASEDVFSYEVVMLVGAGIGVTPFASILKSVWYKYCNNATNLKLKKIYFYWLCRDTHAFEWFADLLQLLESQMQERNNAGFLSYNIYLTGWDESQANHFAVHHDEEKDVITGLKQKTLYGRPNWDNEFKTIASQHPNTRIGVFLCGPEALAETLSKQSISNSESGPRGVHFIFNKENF

[9] = biological target: NADPH oxidase 4 (Homo sapiens) (UniProt Q9NPH5); test: compounds shifting NOX4 Amplex Red fluorescence – cell-based, HEK293-NOX4, tetracycline-induced, NOX inhibitor project, primary screen (AID 1160); settings: HEK293-NOX4, Amplex Red H2O2 fluorescence, 45 min; higher = more signal, called active from +8 up or from −8 down
Chain of NADPH oxidase 4 (Homo sapiens) (Q9NPH5 whole entry, looked up): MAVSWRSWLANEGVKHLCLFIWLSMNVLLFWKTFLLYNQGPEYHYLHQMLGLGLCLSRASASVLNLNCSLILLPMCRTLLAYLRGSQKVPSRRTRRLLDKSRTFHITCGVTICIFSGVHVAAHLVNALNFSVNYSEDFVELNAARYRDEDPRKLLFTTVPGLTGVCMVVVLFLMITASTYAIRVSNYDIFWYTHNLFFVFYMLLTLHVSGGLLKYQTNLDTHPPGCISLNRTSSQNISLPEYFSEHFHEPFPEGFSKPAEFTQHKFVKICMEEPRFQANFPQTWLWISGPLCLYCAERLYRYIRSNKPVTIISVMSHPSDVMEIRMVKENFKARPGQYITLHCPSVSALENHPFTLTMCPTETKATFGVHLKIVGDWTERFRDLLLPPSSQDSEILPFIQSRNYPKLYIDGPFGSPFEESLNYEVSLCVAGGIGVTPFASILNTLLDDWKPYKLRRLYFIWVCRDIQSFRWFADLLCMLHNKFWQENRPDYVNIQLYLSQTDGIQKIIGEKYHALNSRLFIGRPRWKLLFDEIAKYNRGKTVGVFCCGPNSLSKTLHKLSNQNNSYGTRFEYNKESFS

[10] = biological target: NADPH oxidase 5 (Homo sapiens) (UniProt Q96PH1); test: compounds shifting NOX5 Amplex Red fluorescence – cell-based, HEK293-NOX5, NOX inhibitor project, primary screen (AID 1161); settings: HEK293-NOX5, ionomycin, 45 min, higher = more signal
Chain of NADPH oxidase 5 (Homo sapiens) (Q96PH1 whole entry, looked up): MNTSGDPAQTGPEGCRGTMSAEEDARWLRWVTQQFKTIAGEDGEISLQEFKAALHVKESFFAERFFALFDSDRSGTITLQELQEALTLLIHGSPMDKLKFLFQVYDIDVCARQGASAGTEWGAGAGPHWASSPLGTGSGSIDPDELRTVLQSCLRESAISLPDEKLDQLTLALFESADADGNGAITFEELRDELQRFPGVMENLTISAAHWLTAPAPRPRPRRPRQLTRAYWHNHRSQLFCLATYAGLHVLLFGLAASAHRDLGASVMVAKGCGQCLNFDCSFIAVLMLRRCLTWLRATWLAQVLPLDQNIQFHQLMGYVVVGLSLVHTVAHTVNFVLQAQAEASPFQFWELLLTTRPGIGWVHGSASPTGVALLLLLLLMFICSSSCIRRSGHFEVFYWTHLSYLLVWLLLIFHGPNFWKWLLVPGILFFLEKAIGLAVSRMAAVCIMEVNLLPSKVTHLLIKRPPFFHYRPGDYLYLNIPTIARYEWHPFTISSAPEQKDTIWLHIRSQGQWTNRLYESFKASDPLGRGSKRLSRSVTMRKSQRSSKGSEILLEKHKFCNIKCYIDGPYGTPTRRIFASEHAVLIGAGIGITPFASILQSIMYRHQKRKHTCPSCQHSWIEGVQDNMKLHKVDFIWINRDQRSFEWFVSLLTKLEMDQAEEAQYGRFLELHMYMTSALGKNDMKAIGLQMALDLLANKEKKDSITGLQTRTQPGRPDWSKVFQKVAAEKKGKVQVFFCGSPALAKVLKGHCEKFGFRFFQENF

[11] = compound effects on lung adenocarcinoma cell viability – A549, calcein-AM fluorescence, 48 h, basal, profiling panel (AID 1162); settings: higher = more signal; also: test concentration not given here
[12] = compound effects on differentiated 3T3-L1 adipocyte viability – cell-based, 3T3-L1 adipocytes, calcein-AM fluorescence, 48 h, basal, profiling panel (AID 1163); settings: 3T3-L1 adipocytes viability, higher = more signal; also: test concentration not given here
[13] = compound effects on hepatocellular carcinoma cell viability – HepG2, calcein-AM fluorescence, 48 h, basal, profiling panel (AID 1164); settings: higher = more signal; also: test concentration not given here
[14] = compound effects on multiple myeloma cell viability – MM1S, calcein-AM fluorescence, 48 h, basal, profiling panel (AID 1165); settings: higher = more signal;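 also: viability of MM1S multiple myeloma cells under basal unstimulated conditions; test concentration not given here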
[15] = calcein-AM signal in unstimulated myeloma cells – cell-based, calcein-AM fluorescence, 48 h, PK04 Diversity Set, profiling panel (AID 1166); settings: RPMI8226 myeloma viability, higher = more signal;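 also: cells grown under basal conditions without added stimulus; test concentration not given here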
[16] = JC-1 mitochondrial signal, unstimulated HepG2 cells – cell-based, JC-1 fluorescence, 24 h, 100 nL compound, profiling panel (AID 1167); settings: HepG2 mitochondrial potential, higher = more signal; also: test concentration not given here
[17] = JC-1 mitochondrial signal, unstimulated adipocytes – cell-based, JC-1 fluorescence, 3T3-L1 adipocytes, 24 h, 100 nL compound, profiling panel (AID 1168); settings: JC-1 mitochondrial fluorescence, higher = more signal, called active from +8 up or from −8 down; also: test concentration not given here
[18] = JC-1 mitochondrial signal, unstimulated myeloma cells – cell-based, JC-1 fluorescence, RPMI8226, 24 h, 100 nL compound, profiling panel (AID 1169); settings: JC-1 mitochondrial potential fluorescence, higher = more signal; also: test concentration not given here
[19] = JC-1 mitochondrial signal, unstimulated MM1S myeloma – cell-based, JC-1 fluorescence, 24 h, 100 nL compound, profiling panel (AID 1170); settings: MM1S mitochondrial potential, higher = more signal; also: test concentration not given here
[20] = resazurin metabolic signal in A549 cells – cell-based, resazurin fluorescence, 24 h, PK04 Diversity Set, profiling panel (AID 1171); settings: A549 viability, higher = more signal, called active from +8 up or from −8 down; also: test concentration not given here

SMILES	z-score [1]	composite z-score [2]	z-score [3]	z-score [4]	z-score [5]	z-score [6]	z-score [7]	z-score [8]	z-score [9]	z-score [10]	z-score [11]	z-score [12]	z-score [13]	z-score [14]	z-score [15]	z-score [16]	z-score [17]	z-score [18]	z-score [19]	z-score [20]
COc1ccc(C(=O)Nc2cccc(CN3C(=O)[C@@]4(O[C@@H](CC(=O)N5Cc6ccccc6C[C@H]5CO)[C@H]([Si](C)(C)c5ccc(OC)cc5)[C@H]4C)c4ccccc43)c2)cc1	-0.333 (inactive)	0.139	4.24 (inactive)	1.49 (inactive)	0.712 (inactive)	0.768 (inactive)	1.33	-1.03 (inactive)	0.0938 (inactive)	-0.713	0.0601	0.778	-0.446	-2.57	-3.06	0.851	0.862 (inactive)	-0.976	-1.88	-0.967 (inactive)
OCCCc1cc[n+](Cc2cccc(OC(F)(F)F)c2)cc1	-0.123 (inactive)	0.363	0.514 (inactive)	0.816 (inactive)	1.54 (inactive)	0.916 (inactive)	0.211	0.972 (inactive)	-0.285 (inactive)	0.384	-0.0193	0.997	-1.18	0.277	-1.86	1.14	-0.487 (inactive)	-0.0293	-0.978	0.484 (inactive)
Cc1ccc(F)cc1S(=O)(=O)N[C@@H]1CCN(Cc2ccc(C(F)(F)F)cc2)C1	-5.36 (inactive)	-0.152	4.85 (inactive)	1.15 (inactive)	0.129 (inactive)	0.624 (inactive)	-0.147	-0.344 (inactive)	-1.19 (inactive)	-2	-0.455	-1.68	-1.82	-2.4	-2.09	-3.18	-0.332 (inactive)	-0.615	-1.75	-0.196 (inactive)
CN1C(=O)C2C=CC(C(O)C(c3ccccc3)c3ccccc3)N(Nc3ccccc3)C2C1=O (stereo not given)	-2.34 (inactive)	0.516	1.63 (inactive)	2.15 (inactive)	0.742 (inactive)	1.12 (inactive)	-0.946	-1.39 (inactive)	-4.91 (inactive)	-2.44	0.322	-0.648	-0.0678	-1.34	-1.07	-1.66	-0.981 (inactive)	0.212	-0.179	0.46 (inactive)
CCOC(=O)N1C(c2ccc(OCCCO)cc2)=NC(C(=O)OC)N1C(=O)OCC (stereo not given)	1.28 (inactive)	0.371	20.5 (active)	2.44 (inactive)	0.873 (inactive)	-1.07 (inactive)	1.02	-1.43 (inactive)	0.403 (inactive)	0.203	-0.481	0.69	0.21	0.487	0.732	-0.231	0.68 (inactive)	-1.24	0.0773	0.352 (inactive)
[N-]=[N+]=NCc1ccccc1C[C@]1(C(=O)NCCN2CCOCC2)N=C(c2ccc(OCCCO)cc2)O[C@H]1c1ccccc1CN=[N+]=[N-]	1.26 (inactive)	0.453	20.7 (active)	3.07 (inactive)	0.58 (inactive)	0.669 (inactive)	2.75	-4.56 (inactive)	-2.27 (inactive)	-1.27	0.0783	1.99	0.356	-2.14	-3.34	1.27	-0.492 (inactive)	-0.784	-1.65	-0.403 (inactive)
COc1ccc([Si](C)(C)[C@@H]2[C@@H](CCO)O[C@]3(C(=O)N(Cc4ccccc4)c4ccc(N(C=O)c5ccccc5)cc43)[C@H]2C)cc1	0.601 (inactive)	0.0355	2.8 (inactive)	2.37 (inactive)	1.09 (inactive)	1.87 (inactive)	0.418	0.337 (inactive)	1.06 (inactive)	2.49	-0.77	-0.895	-1.13	-1.54	-3.38	0.00444	-0.435 (inactive)	-0.858	-1.56	-2.31 (inactive)
C=CC[C@@]1(C(=O)OC)N=C(c2ccc(OCCCO)cc2)O[C@@H]1c1ccccc1CN=[N+]=[N-]	1.24 (inactive)	0.0674	26.9 (active)	18.7 (active)	-0.26 (inactive)	3.48 (inactive)	1.79	-4.05 (inactive)	0.419 (inactive)	-3.1	-0.817	0.358	-1.13	-2.7	-3.17	0.195	1.31 (inactive)	-0.969	-0.949	-1.19 (inactive)
CN(C)CCCCCCNC(=O)[C@@H]1C[C@@H]2C(=O)N[C@@H](Cc3ccccc3)C(=O)N2[C@@H]1c1cccc(OCCO)c1	0.392 (inactive)	0.073	3.81 (inactive)	0.415 (inactive)	0.407 (inactive)	0.154 (inactive)	-0.243	1.08 (inactive)	1.4 (inactive)	1.4	-0.778	0.559	-0.857	0.802	-0.555	-1.02	-0.822 (inactive)	0.0287	0.316	-0.115 (inactive)
CCCCC(=C=CC[C@H](O)c1ccccc1OCCO)C[C@H](O)c1cc(Cl)cc(Cl)c1O	-0.0999 (inactive)	-0.0989	15.9 (active)	2.79 (inactive)	-0.179 (inactive)	1.46 (inactive)	0.276	-0.565 (inactive)	-1.5 (inactive)	-2.02	0.441	-0.0739	0.105	-3.29	-2.59	-0.605	0.201 (inactive)	-0.655	-1.13	0.135 (inactive)
CCN(CC)c1ccc(N2CC=CC34O[C@@H]5/C=C\CCCOC(=O)C5[C@H]3C(=O)N(CCCO)[C@@H]4C2=O)cc1 (stereo not given in full)	-0.522 (inactive)	0.235	1.78 (inactive)	0.225 (inactive)	-0.462 (inactive)	0.308 (inactive)	-0.219	0.024 (inactive)	0.558 (inactive)	0.931	-0.13	0.275	0.616	0.794	-0.0911	0.472	-0.546 (inactive)	-0.0632	0.918	0.876 (inactive)
O=C1C2C=CC(C(O)c3ccc(-c4ccccc4)s3)N(Nc3ccccc3F)C2C(=O)N1c1ccccc1 (stereo not given)	-1.69 (inactive)	0.282	4.17 (inactive)	1.66 (inactive)	0.8 (inactive)	1.27 (inactive)	-0.501	-0.49 (inactive)	-4.68 (inactive)	-3.41	-1.07	-0.0797	-0.297	-0.0003	-1.3	-2.29	-1.57 (inactive)	-0.35	-0.0666	-1.7 (inactive)
COc1ccc([Si](C)(C)[C@@H]2[C@@H](CCn3cc([C@H](O)c4ccccc4)nn3)O[C@]3(C(=O)N(C)c4ccccc43)[C@H]2C)cc1	-0.702 (inactive)	-0.101	4.2 (inactive)	0.579 (inactive)	1.51 (inactive)	0.325 (inactive)	0.416	1.62 (inactive)	0.689 (inactive)	-1.55	-0.536	1.27	-1.01	-2.69	-3.85	0.988	-0.42 (inactive)	-0.866	-0.252	-1.89 (inactive)
CCOC(=O)C[C@H]1[C@H](OC(=O)c2ccc(C(=O)c3ccccc3)cc2)[C@@H](NC(=O)c2ccc3ccccc3n2)c2cc(OCCCO)ccc2N1C(=O)c1ccc2ccccc2n1	1.14 (inactive)	0.464	5.2 (inactive)	1.1 (inactive)	-0.327 (inactive)	0.579 (inactive)	0.495	-0.0371 (inactive)	0.532 (inactive)	1.03	0.602	-0.402	0.674	-0.367	-0.0521	1.24	1.63 (inactive)	-0.0794	0.215	1.04 (inactive)
CCCCN1CC=CC23O[C@@H]4/C=C\CCCOC(=O)C4[C@H]2C(=O)N(C(C)CO)[C@@H]3C1=O (stereo not given in full)	0.65 (inactive)	-0.206	1.43 (inactive)	1.06 (inactive)	1.96 (inactive)	0.405 (inactive)	0.199	0.889 (inactive)	0.124 (inactive)	1.5	-0.455	-0.455	-0.564	0.35	1.4	0.698	0.0147 (inactive)	-0.546	-1.11	-0.249 (inactive)
COC(=O)[C@@]1(Cc2ccc(F)cc2)[C@H]2c3cc(C(=O)N(C)C)n(CCCNc4ccc(C(F)(F)F)cc4Cl)c3C[C@H]2CN1C(=O)c1ccccc1	-1.74 (inactive)	0.634	1.36 (inactive)	0.986 (inactive)	0.277 (inactive)	1.33 (inactive)	-0.0991	0.844 (inactive)	0.619 (inactive)	0.897	-1.34	-0.851	-0.136	-0.84	-4.32	2.61	0.391 (inactive)	-0.777	-2.12	-1.85 (inactive)
CN1C(=O)C2C=CC(C(O)C=Cc3ccc([N+](=O)[O-])cc3)N(N3CCCCC3)C2C1=O (stereo not given)	-1.54 (inactive)	1.11	2.72 (inactive)	0.962 (inactive)	0.714 (inactive)	1.02 (inactive)	-0.9	-0.542 (inactive)	-0.397 (inactive)	-1.25	-1.1	-1.15	-0.382	-0.351	0.107	-1.77	-1.31 (inactive)	-0.834	-0.4	-0.244 (inactive)
CN(C)CCCC[C@@H]1NC(=O)[C@@H]2C[C@H](C(=O)NCCCCCCN)[C@H](c3ccc(O)cc3)N2C1=O	-0.337 (inactive)	1.37	1.98 (inactive)	0.288 (inactive)	1.28 (inactive)	0.229 (inactive)	-0.648	1.46 (inactive)	-0.964 (inactive)	1.01	-0.215	0.958	-0.544	0.405	0.483	-1.36	-0.0708 (inactive)	0.576	0.213	0.291 (inactive)

Source: PubChem BioAssay
